The text below walks through data of paper PMC7862700, “An all-to-all approach to the identification of sequence-specific readers for epigenetic DNA modifications on cytosine”.

Holding throughout (assay): DAPPL (digital affinity profiling via proximity ligation, sequencing); 10 mM Tris-HCl pH 7.5, 50 mM NaCl, 1 mM DTT, 4% glycerol, room temperature, 30 min; GST-TFs on glutathione beads, 16-mer random dsDNA library, 0.1% formaldehyde crosslink after washing; high values mean tight binding
For assay [1], the target named is T1, FEV (Homo sapiens, UniProt Q99581 1-238).
T1 sequence: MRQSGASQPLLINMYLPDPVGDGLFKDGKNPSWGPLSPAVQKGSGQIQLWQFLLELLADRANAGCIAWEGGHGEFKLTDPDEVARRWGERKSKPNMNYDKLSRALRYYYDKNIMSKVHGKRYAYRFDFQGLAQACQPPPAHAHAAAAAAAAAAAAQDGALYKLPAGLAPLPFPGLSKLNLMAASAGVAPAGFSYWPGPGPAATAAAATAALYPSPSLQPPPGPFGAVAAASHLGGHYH
Conditions: protein: recombinant; tags: N-terminal GST; dsDNA, one strand shown. In short, it runs like this: (§1)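 Binding signal is defined as a hexamer's read frequency for one factor over its frequency for the tag-only sample. To obtain reads, GST-fused human transcription factors were expressed in yeast, captured on glutathione beads, barcoded with DNA and pooled with that sample. Pools met 200 nmole of a 16-mer random double-stranded DNA library in Tris/NaCl/DTT/glycerol buffer for 30 min at room temperature before washing, 0.1% formaldehyde crosslinking, proximity ligation (BsaI/T4 ligase, 1 h, 37 °C), PCR and Illumina NextSeq500 sequencing.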

The target of assay [2] is ETV5 (Homo sapiens, UniProt P41161 1-510). The following applies: protein: recombinant; tags: N-terminal GST; dsDNA, one strand shown. Put shortly:
as §1

Assay [3] deals with HSF1 (Homo sapiens, UniProt Q00613 1-529). Conditions: protein: recombinant; tags: N-terminal GST; chain copies: 3; dsDNA, one strand shown. Put shortly:
as §1

For assay [4], the target named is T2, SPIC (Homo sapiens, UniProt Q8N5J4 1-248).
T2 sequence: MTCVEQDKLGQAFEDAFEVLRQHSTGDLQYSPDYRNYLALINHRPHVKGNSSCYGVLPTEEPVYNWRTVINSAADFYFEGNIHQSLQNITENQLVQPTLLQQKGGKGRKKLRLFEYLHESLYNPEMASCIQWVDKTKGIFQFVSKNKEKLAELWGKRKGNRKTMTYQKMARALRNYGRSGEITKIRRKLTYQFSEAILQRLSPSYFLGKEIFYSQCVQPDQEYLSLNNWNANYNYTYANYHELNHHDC
The following applies: protein: recombinant; tags: N-terminal GST; dsDNA, one strand shown. Put shortly:
as §1

The target of assay [5] is ELF4 (Homo sapiens, UniProt Q99607 1-663). The following applies: protein: recombinant; tags: N-terminal GST; dsDNA, one strand shown. Put shortly: as §1
ELF4, sequence (Q99607 whole entry): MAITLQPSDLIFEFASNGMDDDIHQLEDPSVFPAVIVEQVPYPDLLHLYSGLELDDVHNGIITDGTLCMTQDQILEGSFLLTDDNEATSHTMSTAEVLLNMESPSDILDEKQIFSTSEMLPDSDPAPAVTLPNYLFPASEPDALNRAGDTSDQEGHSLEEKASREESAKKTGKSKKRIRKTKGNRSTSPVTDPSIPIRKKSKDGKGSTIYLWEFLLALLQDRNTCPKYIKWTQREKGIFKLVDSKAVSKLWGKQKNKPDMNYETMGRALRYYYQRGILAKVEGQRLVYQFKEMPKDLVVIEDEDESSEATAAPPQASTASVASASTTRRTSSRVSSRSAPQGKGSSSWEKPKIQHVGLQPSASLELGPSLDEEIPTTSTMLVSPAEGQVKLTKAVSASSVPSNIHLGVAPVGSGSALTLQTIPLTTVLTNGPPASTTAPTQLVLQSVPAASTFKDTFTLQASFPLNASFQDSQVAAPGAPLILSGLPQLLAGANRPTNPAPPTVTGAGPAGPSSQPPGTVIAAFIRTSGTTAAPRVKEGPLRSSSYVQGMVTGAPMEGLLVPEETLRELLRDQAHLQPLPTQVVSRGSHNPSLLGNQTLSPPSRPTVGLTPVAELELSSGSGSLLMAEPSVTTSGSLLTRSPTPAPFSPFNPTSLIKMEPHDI
Assay [6] deals with T3, ELK4 (Homo sapiens, UniProt P28324-2 1-405).
T3 sequence: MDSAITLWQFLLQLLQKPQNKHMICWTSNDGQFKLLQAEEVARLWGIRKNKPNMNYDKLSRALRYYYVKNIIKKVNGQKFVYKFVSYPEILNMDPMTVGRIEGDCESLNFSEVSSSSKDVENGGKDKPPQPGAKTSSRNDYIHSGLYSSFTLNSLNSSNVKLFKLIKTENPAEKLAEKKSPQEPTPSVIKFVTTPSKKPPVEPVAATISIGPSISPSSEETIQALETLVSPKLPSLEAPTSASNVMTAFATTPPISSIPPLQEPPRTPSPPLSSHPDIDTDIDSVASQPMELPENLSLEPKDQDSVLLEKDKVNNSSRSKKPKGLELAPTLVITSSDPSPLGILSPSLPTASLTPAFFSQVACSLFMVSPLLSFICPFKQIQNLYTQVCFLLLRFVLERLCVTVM
The following applies: protein: recombinant; tags: N-terminal GST; dsDNA, one strand shown. Put shortly: as §1

Assay [7] deals with T4, ETV2 (Homo sapiens, UniProt O00321 1-342).
T4 sequence: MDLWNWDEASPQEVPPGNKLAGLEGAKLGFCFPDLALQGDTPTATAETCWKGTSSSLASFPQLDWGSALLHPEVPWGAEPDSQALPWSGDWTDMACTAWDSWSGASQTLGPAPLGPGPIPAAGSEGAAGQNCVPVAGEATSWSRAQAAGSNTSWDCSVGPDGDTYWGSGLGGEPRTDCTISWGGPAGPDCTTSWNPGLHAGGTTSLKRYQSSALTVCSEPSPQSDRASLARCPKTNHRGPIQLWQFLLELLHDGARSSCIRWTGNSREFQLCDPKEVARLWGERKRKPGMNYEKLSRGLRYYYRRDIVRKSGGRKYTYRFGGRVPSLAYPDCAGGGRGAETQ
Conditions: protein: recombinant; tags: N-terminal GST; dsDNA, one strand shown. Put shortly: as §1

Assay [8] deals with T5, ELF3 (Homo sapiens, UniProt P78545 1-371).
T5 sequence: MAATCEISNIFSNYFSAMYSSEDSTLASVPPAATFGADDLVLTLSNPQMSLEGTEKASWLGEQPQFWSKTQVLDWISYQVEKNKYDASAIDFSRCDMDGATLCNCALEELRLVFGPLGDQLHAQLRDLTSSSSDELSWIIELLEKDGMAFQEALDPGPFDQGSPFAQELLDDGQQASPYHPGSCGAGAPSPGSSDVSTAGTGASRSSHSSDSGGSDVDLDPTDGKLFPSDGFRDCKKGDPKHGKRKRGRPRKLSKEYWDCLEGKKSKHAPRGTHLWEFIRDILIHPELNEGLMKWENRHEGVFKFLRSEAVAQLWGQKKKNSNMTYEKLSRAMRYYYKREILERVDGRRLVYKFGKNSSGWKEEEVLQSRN
The following applies: protein: recombinant; tags: N-terminal GST; dsDNA, one strand shown. Put shortly:
as §1

The target in assay [9] is CRX (Homo sapiens, UniProt O43186 1-299). The following applies: protein: recombinant; tags: N-terminal GST; dsDNA, one strand shown. In short, it runs like this:
as §1

Assay [10] deals with ETV1 (Homo sapiens, UniProt P50549 1-477). The following applies: protein: recombinant; tags: N-terminal GST; dsDNA, one strand shown. Put shortly:
as §1

Assay [11] addresses T6, ERF (Homo sapiens, UniProt P50548 1-548).
T6 sequence: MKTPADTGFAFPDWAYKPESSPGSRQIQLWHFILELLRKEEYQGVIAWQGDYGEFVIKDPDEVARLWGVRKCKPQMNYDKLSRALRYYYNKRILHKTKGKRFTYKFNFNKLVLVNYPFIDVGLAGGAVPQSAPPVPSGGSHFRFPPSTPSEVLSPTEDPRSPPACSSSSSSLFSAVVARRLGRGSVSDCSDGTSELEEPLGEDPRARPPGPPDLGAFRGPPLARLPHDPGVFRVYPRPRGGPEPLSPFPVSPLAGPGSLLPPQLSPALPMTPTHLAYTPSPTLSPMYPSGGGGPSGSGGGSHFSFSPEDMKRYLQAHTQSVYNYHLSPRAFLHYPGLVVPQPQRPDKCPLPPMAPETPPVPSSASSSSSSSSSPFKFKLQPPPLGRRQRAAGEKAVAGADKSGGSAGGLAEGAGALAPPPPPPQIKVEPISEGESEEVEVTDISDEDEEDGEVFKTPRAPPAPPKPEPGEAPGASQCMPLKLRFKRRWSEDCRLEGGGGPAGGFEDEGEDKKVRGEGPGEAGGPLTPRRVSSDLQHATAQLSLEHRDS
Conditions: protein: recombinant; tags: N-terminal GST; dsDNA, one strand shown. In short, it runs like this:
as §1

Assay [12] concerns the target T7, ETV3L (Homo sapiens, UniProt Q6ZN32 1-361).
T7 sequence: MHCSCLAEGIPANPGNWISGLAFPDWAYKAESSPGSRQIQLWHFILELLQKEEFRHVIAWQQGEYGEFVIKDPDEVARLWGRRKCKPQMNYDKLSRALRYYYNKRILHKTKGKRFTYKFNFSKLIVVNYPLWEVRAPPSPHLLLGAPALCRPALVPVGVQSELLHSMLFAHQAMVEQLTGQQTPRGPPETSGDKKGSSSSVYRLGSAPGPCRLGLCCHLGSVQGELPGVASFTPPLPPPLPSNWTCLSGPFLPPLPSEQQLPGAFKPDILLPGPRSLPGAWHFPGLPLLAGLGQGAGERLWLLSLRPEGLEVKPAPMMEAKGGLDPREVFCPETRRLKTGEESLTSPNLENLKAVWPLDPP
The following applies: protein: recombinant; tags: N-terminal GST; dsDNA, one strand shown. Put shortly:
as §1

Assay [13] deals with T8, ETS2 (Homo sapiens, UniProt P15036 1-469).
T8 sequence: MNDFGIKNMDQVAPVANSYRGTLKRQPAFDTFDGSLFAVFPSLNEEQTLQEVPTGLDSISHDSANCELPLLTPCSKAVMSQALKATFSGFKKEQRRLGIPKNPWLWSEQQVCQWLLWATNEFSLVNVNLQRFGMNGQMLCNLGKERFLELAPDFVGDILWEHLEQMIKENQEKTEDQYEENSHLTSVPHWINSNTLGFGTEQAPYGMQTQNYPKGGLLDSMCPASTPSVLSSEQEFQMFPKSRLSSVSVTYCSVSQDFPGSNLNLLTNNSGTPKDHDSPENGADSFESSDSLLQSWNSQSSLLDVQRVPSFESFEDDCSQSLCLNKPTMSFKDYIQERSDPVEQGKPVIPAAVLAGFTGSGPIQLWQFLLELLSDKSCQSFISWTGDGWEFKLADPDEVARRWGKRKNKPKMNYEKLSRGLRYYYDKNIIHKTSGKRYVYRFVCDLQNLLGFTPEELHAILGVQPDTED
Conditions: protein: recombinant; tags: N-terminal GST; dsDNA, one strand shown. In short, it runs like this: as §1

In assay [14] the target is T9, SPDEF (Homo sapiens, UniProt O95238 1-335).
T9 sequence: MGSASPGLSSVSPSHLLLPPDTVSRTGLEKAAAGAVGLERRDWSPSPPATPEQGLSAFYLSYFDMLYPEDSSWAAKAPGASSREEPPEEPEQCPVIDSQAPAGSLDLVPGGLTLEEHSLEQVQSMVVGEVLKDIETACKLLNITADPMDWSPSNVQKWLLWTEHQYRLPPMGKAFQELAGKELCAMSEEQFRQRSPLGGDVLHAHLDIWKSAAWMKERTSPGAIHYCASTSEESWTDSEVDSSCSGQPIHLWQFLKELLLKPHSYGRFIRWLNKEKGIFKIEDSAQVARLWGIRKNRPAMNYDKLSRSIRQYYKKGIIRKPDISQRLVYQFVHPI
The following applies: protein: recombinant; tags: N-terminal GST; dsDNA, one strand shown. In short, it runs like this: as §1

The target in assay [15] is T10, ETV7 (Homo sapiens, UniProt Q9Y603 1-341).
T10 sequence: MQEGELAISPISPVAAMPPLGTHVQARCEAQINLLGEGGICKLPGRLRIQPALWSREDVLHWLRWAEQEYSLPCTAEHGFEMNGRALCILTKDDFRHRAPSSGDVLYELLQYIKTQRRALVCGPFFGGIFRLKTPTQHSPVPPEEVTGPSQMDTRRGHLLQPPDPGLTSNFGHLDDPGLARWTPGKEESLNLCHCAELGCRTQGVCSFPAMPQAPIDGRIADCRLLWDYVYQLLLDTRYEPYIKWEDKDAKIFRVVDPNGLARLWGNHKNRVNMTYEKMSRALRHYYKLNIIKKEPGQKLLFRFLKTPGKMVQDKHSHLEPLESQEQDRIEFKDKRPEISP
The following applies: protein: recombinant; tags: N-terminal GST; dsDNA, one strand shown. Put shortly: as §1

The target of assay [16] is T11, ELF5 (Homo sapiens, UniProt Q9UKW6-2 1-255).
T11 sequence: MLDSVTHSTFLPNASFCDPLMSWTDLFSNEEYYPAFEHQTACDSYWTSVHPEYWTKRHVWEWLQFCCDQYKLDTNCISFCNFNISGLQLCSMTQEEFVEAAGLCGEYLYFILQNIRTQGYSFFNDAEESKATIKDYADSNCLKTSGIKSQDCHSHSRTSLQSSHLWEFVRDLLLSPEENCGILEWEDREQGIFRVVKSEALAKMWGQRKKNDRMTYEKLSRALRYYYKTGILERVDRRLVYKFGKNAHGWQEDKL
Conditions: protein: recombinant; tags: N-terminal GST; dsDNA, one strand shown. Put shortly: as §1

For assay [17], the target named is T12, ETV3 (Homo sapiens, UniProt P41162-2 1-143).
T12 sequence: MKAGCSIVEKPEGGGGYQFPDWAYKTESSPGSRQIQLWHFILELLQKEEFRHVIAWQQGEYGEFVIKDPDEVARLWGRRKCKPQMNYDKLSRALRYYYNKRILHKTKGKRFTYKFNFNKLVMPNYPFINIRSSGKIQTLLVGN
The following applies: protein: recombinant; tags: N-terminal GST; dsDNA, one strand shown. In short, it runs like this: as §1

Assay [18] concerns the target ETV6 (Homo sapiens, UniProt P41212 1-452). The following applies: protein: recombinant; tags: N-terminal GST; dsDNA, one strand shown. In short, it runs like this:
as §1

HSF1, sequence (Q00613 whole entry): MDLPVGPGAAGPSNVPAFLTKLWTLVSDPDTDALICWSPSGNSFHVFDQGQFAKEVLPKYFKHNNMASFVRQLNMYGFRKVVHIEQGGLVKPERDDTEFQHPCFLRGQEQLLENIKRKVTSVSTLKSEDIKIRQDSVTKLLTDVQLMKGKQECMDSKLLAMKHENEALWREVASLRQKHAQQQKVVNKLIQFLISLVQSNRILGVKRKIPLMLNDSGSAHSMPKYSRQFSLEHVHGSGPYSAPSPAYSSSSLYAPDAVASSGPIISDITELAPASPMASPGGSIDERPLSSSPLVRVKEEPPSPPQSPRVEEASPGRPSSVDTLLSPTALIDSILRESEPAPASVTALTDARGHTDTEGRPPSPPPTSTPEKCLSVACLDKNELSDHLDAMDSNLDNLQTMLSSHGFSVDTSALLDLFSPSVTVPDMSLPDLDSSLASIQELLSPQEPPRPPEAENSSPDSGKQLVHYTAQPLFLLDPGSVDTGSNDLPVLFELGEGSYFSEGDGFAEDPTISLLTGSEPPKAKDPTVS
ETV1, sequence (P50549 whole entry): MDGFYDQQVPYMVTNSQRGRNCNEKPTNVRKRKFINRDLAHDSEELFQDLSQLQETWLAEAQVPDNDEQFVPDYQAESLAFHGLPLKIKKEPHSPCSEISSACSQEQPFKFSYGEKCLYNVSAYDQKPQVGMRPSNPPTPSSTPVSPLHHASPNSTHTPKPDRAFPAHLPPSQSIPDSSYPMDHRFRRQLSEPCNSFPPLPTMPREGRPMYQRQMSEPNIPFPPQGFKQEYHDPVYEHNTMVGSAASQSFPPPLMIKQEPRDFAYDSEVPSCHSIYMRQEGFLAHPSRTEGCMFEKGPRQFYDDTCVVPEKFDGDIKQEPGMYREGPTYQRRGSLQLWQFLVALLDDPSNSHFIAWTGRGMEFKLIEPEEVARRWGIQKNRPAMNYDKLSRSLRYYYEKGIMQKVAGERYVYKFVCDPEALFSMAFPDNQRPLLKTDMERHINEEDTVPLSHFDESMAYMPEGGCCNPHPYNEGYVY
ETV5, sequence (P41161 whole entry): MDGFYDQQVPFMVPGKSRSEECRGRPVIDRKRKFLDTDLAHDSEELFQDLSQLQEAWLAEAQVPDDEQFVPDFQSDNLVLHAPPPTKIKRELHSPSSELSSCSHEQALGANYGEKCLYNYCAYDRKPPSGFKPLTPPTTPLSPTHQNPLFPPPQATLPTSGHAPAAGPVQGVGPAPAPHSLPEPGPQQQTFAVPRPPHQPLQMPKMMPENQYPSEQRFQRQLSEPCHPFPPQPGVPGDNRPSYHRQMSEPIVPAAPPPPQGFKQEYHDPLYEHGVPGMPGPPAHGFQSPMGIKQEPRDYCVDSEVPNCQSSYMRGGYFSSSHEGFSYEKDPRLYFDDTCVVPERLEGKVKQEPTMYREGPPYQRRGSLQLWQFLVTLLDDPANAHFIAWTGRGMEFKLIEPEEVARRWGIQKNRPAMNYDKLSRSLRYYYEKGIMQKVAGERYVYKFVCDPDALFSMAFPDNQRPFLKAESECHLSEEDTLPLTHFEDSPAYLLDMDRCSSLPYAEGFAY
ETV6, sequence (P41212 whole entry): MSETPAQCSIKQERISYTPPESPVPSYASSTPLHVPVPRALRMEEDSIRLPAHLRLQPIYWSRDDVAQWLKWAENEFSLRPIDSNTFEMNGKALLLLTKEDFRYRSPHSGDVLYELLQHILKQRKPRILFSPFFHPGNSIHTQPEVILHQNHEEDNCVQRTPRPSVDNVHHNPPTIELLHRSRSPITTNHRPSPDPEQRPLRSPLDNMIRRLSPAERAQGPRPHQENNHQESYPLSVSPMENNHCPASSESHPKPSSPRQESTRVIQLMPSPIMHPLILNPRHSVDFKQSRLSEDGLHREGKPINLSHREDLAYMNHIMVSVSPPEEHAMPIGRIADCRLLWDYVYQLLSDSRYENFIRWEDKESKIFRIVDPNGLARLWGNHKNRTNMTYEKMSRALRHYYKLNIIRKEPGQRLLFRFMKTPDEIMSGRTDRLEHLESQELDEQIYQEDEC
CRX, sequence (O43186 whole entry): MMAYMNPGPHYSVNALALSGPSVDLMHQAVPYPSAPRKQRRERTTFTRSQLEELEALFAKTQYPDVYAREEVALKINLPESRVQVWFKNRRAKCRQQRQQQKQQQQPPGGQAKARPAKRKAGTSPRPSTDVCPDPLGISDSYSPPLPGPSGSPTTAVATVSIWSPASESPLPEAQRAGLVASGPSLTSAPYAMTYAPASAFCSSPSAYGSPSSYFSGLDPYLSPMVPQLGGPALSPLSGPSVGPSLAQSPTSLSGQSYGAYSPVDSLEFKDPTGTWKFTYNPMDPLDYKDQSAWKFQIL

CACAAG: the binding signal was 1.08 fold enrichment (6-mer frequency, TF over GST control) in [1]; 1.13 fold enrichment (6-mer frequency, TF over GST control) in assay [2]; 1.06 fold enrichment (6-mer frequency, TF over GST control) in assay [3]; 1.09 fold enrichment (6-mer frequency, TF over GST control) in assay [4]; 1.2 fold enrichment (6-mer frequency, TF over GST control) in [5]; 1.07 fold enrichment (6-mer frequency, TF over GST control) in assay [6]. Further, the binding signal in assay [7] was 1.11 fold enrichment (6-mer frequency, TF over GST control); in assay [8], 1.17 fold enrichment (6-mer frequency, TF over GST control); in assay [9], 1.01 fold enrichment (6-mer frequency, TF over GST control); in assay [10], 1.18 fold enrichment (6-mer frequency, TF over GST control); in assay [11], 1.13 fold enrichment (6-mer frequency, TF over GST control); in assay [12] it was 1.16 fold enrichment (6-mer frequency, TF over GST control). Further, the binding signal was 1.22 fold enrichment (6-mer frequency, TF over GST control) in assay [13]; 1.07 fold enrichment (6-mer frequency, TF over GST control) in [14]; 1.05 fold enrichment (6-mer frequency, TF over GST control) in assay [15]; 1.11 fold enrichment (6-mer frequency, TF over GST control) in assay [16]; 1.16 fold enrichment (6-mer frequency, TF over GST control) in assay [17]; 1.14 fold enrichment (6-mer frequency, TF over GST control) in assay [18].
